RGS7-Gao reg: regulators of human RGS7-Galphao interaction; P09471; Multiplexed bead flow cytometry, RGS7-Galphao binding; actives lie on both sides; binding response (% of control), % at 10 µM; 220,000 compounds, 0.35% hits; AID 1439; in the data active = binding response below about 49% or above about 150%; inconclusive = no clear call, values can overlap the other calls; inactive = in between;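 also: fluorescent Galphao held in activated GDP-AlF4 state binding bead-coupled RGS7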
GSH bead fluor: compound fluoresces at 488/530 nm on GSH beads; GSH beads flow cytometry, compound fluorescence 488/530 nm; active compounds read high; fluorescence (KMESF) at 10 µM; 190,000 compounds, 0.25% hits; AID 1776; in the data active = fluorescence above about 89;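 also: glutathione beads carrying GST-tagged Bcl family fusion proteins plus one bare bead set; values are compound well signal with DMSO vehicle wells as background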
RGS8-Gao: human RGS8-Galphao interaction regulation. P09471. 220,000 compounds, 0.34% hits. multiplexed bead flow cytometry, RGS8-Galphao binding; actives lie on both sides. response (percent of control binding), % at 10 µM. AID 1423; in the data active = response below about 60% or above about 140%; inactive = in between;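 also: Galphao activated as the GDP aluminium fluoride complex binding bead-coupled RGS8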
RGS4-Gao reg: modulates binding of RGS4 to human Galphao; Multiplexed bead flow cytometry; actives lie on both sides; P09471; binding response (% of control), % at 10 µM; 220,000 compounds, 0.33% hits; AID 1415; in the data active = binding response below about 49% or above about 150%; inactive = in between;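 also: fluorescent Galphao activated with aluminum fluoride binding bead-coupled RGS4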
RGS16-Gao HTS: regulators of human RGS16-Galphao interaction; O15492+P09471; bead-based flow cytometry RGS16-Galphao binding, fluorescence; actives lie on both sides; binding response (% of control), % at 10 µM; 220,000 compounds, 0.38% hits; AID 1441;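 also: Galphao activated by GDP with aluminum fluoride before binding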
Avidin fluor: compound fluoresces at 488/530 nm on avidin beads; compound fluorescence 488/530 nm, flow cytometry; active compounds read high; fluorescence (KMESF) at 10 µM; 220,000 compounds, 0.38% hits; in the data active = fluorescence above about 47
RGS4-Gao HTS: modulates binding between human RGS4 and Galphao. shares compounds with RGS16-Gao HTS. multiplexed bead flow cytometry, RGS–Galpha-o binding. RGS4–Galpha-o binding response, % at 10 µM. 1,600 compounds, 99% hits;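 also: fluorescently labeled Galpha-o bound to GDP with aluminium fluoride binding biotinylated RGS beads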
Avidin counter: biotin-avidin bead binding disruption counter-screen. inhibition, % at 10 µM. shares compounds with RGS16-Gao HTS. AID 1783. 1,700 tested, under 10 active. streptavidin beads, fluorescein-biotin binding, flow cytometry;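 active = inhibition above 50%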;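 also: median green fluorescence of gated singlet beads compared with DMSO control wells; 0% = DMSO wells and 100% = complete loss of bead fluorescence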
RGS8-Gao confirm: RGS8-Galphao interaction regulation, single point confirmation; AID 1836; shares compounds with RGS16-Gao HTS; 1,700 compounds, 3% hits; binding response (% of control), % at 10 µM; bead-based flow cytometry RGS8-Galphao binding, fluorescence; actives lie on both sides; in the data active = binding response below about 72% or above about 130%; inactive = in between;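 also: Galphao activated as GDP AlF4 complex before binding bead RGS8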
RGS7-Gao confirm: confirmation of regulators of human RGS7-Galphao interaction; shares compounds with RGS16-Gao HTS; bead-based flow cytometry RGS7-Galphao binding; actives lie on both sides; response (percent of control binding), % at 10 µM; 1,700 compounds, 7.8% hits; in the data active = response below about 75% or above about 130%; inactive = in between;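 also: fluorescent Galphao activated with GDP and aluminum fluoride binding bead-coupled RGS7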
RGS16-Gao single: RGS16-Galphao interaction regulation, single point confirmation; 1,700 compounds, 4% hits; response (% of control binding), % at 10 µM; AID 1838; bead-based flow cytometry, RGS16-Galphao binding; actives lie on both sides; shares compounds with RGS16-Gao HTS; in the data active = response below about 74% or above about 130%; inactive = in between;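 also: Galphao activated as the GDP aluminium fluoride complex binding bead-coupled RGS16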
RGS4-Gao confirm: confirmation of regulators of human RGS4-Galphao interaction | shares compounds with RGS16-Gao HTS | RGS4-Galphao binding, multiplexed bead flow cytometry; actives lie on both sides | binding response (% of control), % at 10 µM | 1,700 compounds, 4% hits | AID 1840; in the data active = binding response below about 74% or above about 130%; inactive = in between
RGS19-Gao conf: confirmation of regulators of human RGS19-Galphao interaction; shares compounds with RGS16-Gao HTS; bead-based flow cytometry RGS19-Galphao binding; actives lie on both sides; 1,700 compounds, 5% hits; response (percent of control binding), % at 10 µM; AID 1841; in the data active = response below about 50% or above about 160%; inactive = in between;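 also: 100% = no compound control and 0% = blank background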
Target sequence (P09471 whole entry, looked up): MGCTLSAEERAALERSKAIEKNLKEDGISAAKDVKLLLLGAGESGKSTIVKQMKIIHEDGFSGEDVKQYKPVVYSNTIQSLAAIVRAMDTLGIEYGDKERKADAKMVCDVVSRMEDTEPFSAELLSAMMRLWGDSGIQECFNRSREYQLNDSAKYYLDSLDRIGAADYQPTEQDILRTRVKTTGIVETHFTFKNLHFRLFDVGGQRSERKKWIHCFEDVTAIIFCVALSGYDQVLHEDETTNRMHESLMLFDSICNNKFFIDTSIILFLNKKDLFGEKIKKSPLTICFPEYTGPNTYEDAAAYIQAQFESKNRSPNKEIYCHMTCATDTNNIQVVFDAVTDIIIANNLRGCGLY
Target sequence (P49795 whole entry, looked up): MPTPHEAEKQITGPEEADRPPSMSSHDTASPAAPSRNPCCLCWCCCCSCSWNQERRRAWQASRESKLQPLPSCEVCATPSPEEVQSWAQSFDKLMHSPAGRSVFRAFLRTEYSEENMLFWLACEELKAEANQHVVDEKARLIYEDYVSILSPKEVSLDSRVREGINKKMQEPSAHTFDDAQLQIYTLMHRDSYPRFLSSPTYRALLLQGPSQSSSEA
Numbers without * were called inactive; i = inactive; ? = inconclusive; . = not tested or not shown; [ ] = another dose, or the depositor's remark. Hits are enriched below; roughly 1.2% of the tested compounds scored in any of these assays. Unless noted, no rule for the calls is given here.

SMILES	RGS7-Gao reg	GSH bead fluor	RGS8-Gao	RGS4-Gao reg	RGS16-Gao HTS	Avidin fluor	RGS4-Gao HTS	Avidin counter	RGS8-Gao confirm	RGS7-Gao confirm	RGS16-Gao single	RGS4-Gao confirm	RGS19-Gao conf
N#Cc1nc(COc2ccc(Br)cc2)oc1NCCN1CCOCC1	133	16	143*[activator]	140	121	7	140*	3	98	101	99	98	95
O=S(=O)(Nc1ncccn1)c1ccc(NC(=S)NCCc2ccccc2)cc1	94	10	101	100	101	5	.	.	.	.	.	.	.
OC1CCN(c2ncnc3c2nnn3Cc2c(F)cccc2Cl)CC1	152*[activator]	46	118	131	.	.	131*	0	81	70*	78	79	77
O=C(NC1=NCCS1)c1sc2cc(Cl)cc(Cl)c2c1Cl	105	8	101	103	110	25	.	.	.	.	.	.	.
CC(C)CNC(=S)Nc1ccc(Oc2ccccc2)cc1	86	19	95	84	91	23	.	.	.	.	.	.	.
COCCSc1ccccc1C(=O)N1CCCC(C)C1 (stereo unspecified)	?	17	101	102	102	9	.	.	.	.	.	.	.
CC1CCCCN1C(=O)Cn1cc(/C=C2/C(=O)Nc3ccccc32)c2ccccc21 (stereo unspecified)	44*	20	55*	50*	41	3	.	0	103	104	104	104	98
N=C1C(c2nc3ccccc3s2)=C(O)CN1CCCO	100	16	103	99	101	34	.	.	.	.	.	.	.
CCOC(=O)c1c(C)[nH]c(C(=O)COC(=O)C2CC(=O)N(Cc3ccccc3)C2)c1C (stereo unspecified)	218*[activator]	239*	163*[activator]	166*[activator]	511	97*	.	0	99	95	92	95	93
Cc1cc(C(=O)N2CCN(CCc3ccccc3)CC2)no1	224*[activator]	30	172*[activator]	227*[activator]	303*[activator]	.	.	1	93	58*	70*	73*	39*
O=C(NC1CCCCC1)c1ccc(N2CCCC2=O)cc1	120	15	131	108	211*[activator]	19	108*	.	.	.	.	.	.
O=C(CCN1C(=O)/C(=C/c2ccccc2Cl)SC1=S)NC1=NCCS1	122	12	157*[activator]	127	307	17	127*	2	105	98	101	98	95
CNCCCNC(=O)c1ccc(/C=N/O)nc1	102	13	100	101	102	10	.	.	.	.	.	.	.
CCN(CC)c1ccc(N=Cc2ccc([N+](=O)[O-])o2)cc1	56	8	71	69	20*	2	69*	-1	93	76	91	85	86
Cc1ccc(NC(=O)Cn2cccc2C2=NC(c3ccccc3)CO2)cc1C (stereo unspecified)	96	21	105	101	114	14	.	.	.	.	.	.	.
CC(C(=O)Nc1ccc(C#N)cc1)N(C)CC(=O)Nc1ccccc1Br (stereo unspecified)	103	12	103	101	115	25	.	.	.	.	.	.	.
